miR122 inh – miR-122 sensor activation. Huh7 psiCHECK-miR122 Renilla luciferase sensor, 48 h. activation, % at 12.5 µM. 340,000 tested, 0.14% active. AID 623901;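 active means mean activation of 30% or more, with every replicate also reaching 30%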;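 further: 0% = median of neutral control wells and 100% = median of positive control wells; higher luciferase signal means stronger suppression of miR-122 activity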
Active calls of the source: *. The sample as a whole holds a higher share of hits than the screen did.

SMILES | miR122 inh
CN=C1CN(O)C(c2ccccc2)c2cc(Cl)ccc2N1 (stereo not drawn) | -111
COc1cc2c(c(OC)c1OC)-c1ccc(O)c(=O)cc1C(NC(C)=O)CC2 (stereo not drawn) | -97
CN1CCN(c2ccc([N+](=O)[O-])c3no[n+]([O-])c23)CC1 | 35*
CCOc1ccccc1NC(=O)N1CCC2(CC1)OCCO2 | -115
CCN(CC)S(=O)(=O)c1ccc(C)c(NCC(=O)Nc2ccc(C#N)c(Cl)c2)c1 | -119
Cc1ccc(OP(=O)(Nc2cccc(C)c2)Oc2ccc(C)cc2)cc1 | -187
O=c1cc(C2CCNCC2)[nH][nH]1 | -156
CCCCn1nnnc1C(c1cccc(OC)c1OC)N1CCC2(CC1)C(=O)NCN2c1ccccc1 (stereo not drawn) | -92
COc1ccc(C2SCC(=O)Nc3c2c(=O)[nH]n3C2CCCCCC2)cc1 (stereo not drawn) | 37*
COc1ccc(NP(=O)(Oc2ccc(Cl)cc2)Oc2ccc(Cl)cc2)cc1OC | -136

Source: PubChem
